Here are results for nine molecules from PubChem BioAssay (NCI).

Among the test systems are NCI-H23 lung; NCI-H226 lung; NCI-H322M lung; HOP-62 NSCLC; NCI-H460 lung; HOP-92 NSCLC; NCI-H522 lung; A549/ATCC NSCLC; DU-145 prostate; K-562 leukemia; MALME-3M melanoma; MDA-MB-231 breast; RXF 393 renal; SF-268 CNS; SF-295 CNS; SF-539 CNS; UACC-257 melanoma; M14 melanoma; 786-0 renal; COLO 205 colon.
What all share (assay): NCI-60 one-dose screen, 48 h (100 = growth as untreated, 0 = no growth, -100 = all killed)
What all share (details): 10 µM unless noted

The structures appear in SMILES notation. The panel holds about 83,000 compounds, 20% with a hit somewhere; the sample as a whole holds those more often.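 Cells were grown in 96-well plates and exposed to the test compound at a single concentration for 48 hours; results are reported as percent growth, with values below 10 considered active.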 A number with no mark means an inactive call. Activity calls are given as the source filed them.

On to `COc1ccc(OC)c(/C=C/[C@H]2O[C@@H](C)[C@H](O)[C@@H]2O)c1`, for which the growth in the experiment with NCI-H23 lung is 99.6%; with NCI-H226 lung, 96.1%; with NCI-H322M lung it was 97.5%; with HOP-62 NSCLC, 106%; in the experiment on NCI-H460 lung, 106%; in the experiment on HOP-92 NSCLC, 94.7%. Moreover, the growth in the experiment on NCI-H522 lung was 91.7%; in the experiment with A549/ATCC NSCLC, 99.4%; with DU-145 prostate it was 121%; with K-562 leukemia, 93%; with MALME-3M melanoma it was 96.7%; in the experiment on MDA-MB-231 breast, 98.4%. Moreover, the growth with RXF 393 renal was 117%; in the experiment on SF-268 CNS, 111%; with SF-295 CNS it was 102%; in the experiment with SF-539 CNS it was 100%; with UACC-257 melanoma it was 104%; in the experiment on M14 melanoma, 103%.

As to `CC(C)(C#N)N1CCN(c2ccccc2Cl)CC1`, the growth is 98.8% in the experiment with NCI-H23 lung; 103% with NCI-H226 lung; 94.8% in the experiment on NCI-H322M lung; 102% in the experiment on HOP-62 NSCLC; 104% with NCI-H460 lung; 98% in the experiment with HOP-92 NSCLC. Besides, the growth in the experiment on NCI-H522 lung was 90.9%; in the experiment with 786-0 renal it was 97.9%; with COLO 205 colon, 113%; with DU-145 prostate it was 105%; with K-562 leukemia it was 96.4%; with MALME-3M melanoma, 91.2%. The growth is 110% with MDA-MB-231 breast; 118% in the experiment on RXF 393 renal; 101% with SF-268 CNS; 97.2% in the experiment with SF-295 CNS; 96.8% in the experiment on SF-539 CNS; 92.1% in the experiment on UACC-257 melanoma. Moreover, the growth in the experiment on M14 melanoma is 99.2%.

For `CC(=O)N1c2ccccc2NC2=C(C(=O)N(Cc3ccccc3)C2(C)C)C1c1ccco1` (stereo not drawn), the growth was 20.9% in the experiment on NCI-H23 lung; 65.7% with NCI-H226 lung; 44.6% in the experiment with NCI-H322M lung; 33.1% in the experiment with HOP-62 NSCLC; 4.83% (active) in the experiment on NCI-H460 lung; 21.1% in the experiment on HOP-92 NSCLC. Besides, the growth is 21.8% in the experiment on NCI-H522 lung; 21.4% in the experiment with 786-0 renal; 16.8% in the experiment on COLO 205 colon; 7.82% (active) in the experiment on DU-145 prostate; 12.6% with K-562 leukemia; 69.9% in the experiment with MALME-3M melanoma. Moreover, the growth in the experiment on MDA-MB-231 breast is 9.25% (active); in the experiment on RXF 393 renal, -11.7% (active); in the experiment on SF-268 CNS, 42.7%; in the experiment on SF-295 CNS, -0.752% (active); in the experiment with SF-539 CNS, -17.9% (active); in the experiment on UACC-257 melanoma, 77.6%. In addition, in the experiment on M14 melanoma, the growth is -13.6% (active).

For the molecule `CCN(CC)CCCCCCNc1cc(OC)cc2cccnc12`, the growth is 85.5% in the experiment on NCI-H23 lung; 97.4% with NCI-H226 lung; 96% in the experiment on NCI-H322M lung; 92.1% with HOP-62 NSCLC; 32.6% in the experiment on NCI-H460 lung; 85.2% with HOP-92 NSCLC. The growth with NCI-H522 lung was 5.26% (active); in the experiment on 786-0 renal it was -50.7% (active); with DU-145 prostate, 40.8%; in the experiment with K-562 leukemia it was -47.8% (active); in the experiment on MALME-3M melanoma it was -77.4% (active); with MDA-MB-231 breast it was 32.6%. Further, the growth in the experiment on SF-268 CNS is 79.3%; in the experiment on SF-295 CNS, 86.5%; in the experiment on SF-539 CNS it was 68.5%; in the experiment with UACC-257 melanoma, 115%.

For `Clc1ccc(C2CC(c3cccc(Nc4ccncc4)c3)=NN2c2ccccc2)cc1` (stereo not drawn), the growth with NCI-H23 lung was 84.3%; in the experiment on NCI-H226 lung it was 93.1%; with NCI-H322M lung, 69.7%; in the experiment on HOP-62 NSCLC, 0.979% (active); with NCI-H460 lung it was -70.5% (active); in the experiment on HOP-92 NSCLC, 55.8%. The growth with NCI-H522 lung was -39.1% (active); in the experiment with 786-0 renal it was -94.3% (active); in the experiment with COLO 205 colon, -63.6% (active); in the experiment on DU-145 prostate, 56.7%; in the experiment with K-562 leukemia it was 0.432% (active); in the experiment with MALME-3M melanoma it was -72% (active). Moreover, the growth was 75.2% with MDA-MB-231 breast; 82.1% with SF-268 CNS; 70% in the experiment with SF-295 CNS; 71.5% in the experiment on SF-539 CNS; 34.5% in the experiment with UACC-257 melanoma; -80.6% (active) in the experiment on M14 melanoma.

For the molecule `COc1ccccc1N1CCN(C(=O)c2ccc3nc(NC(=O)c4ccc(NCCc5ccccc5)c([N+](=O)[O-])c4)sc3c2)CC1`, the growth is 81.9% with NCI-H23 lung; 87.4% with NCI-H226 lung; 91.5% in the experiment with NCI-H322M lung; 82.9% in the experiment with HOP-62 NSCLC; 86.5% in the experiment on NCI-H460 lung; 81.9% in the experiment on HOP-92 NSCLC. In addition, the growth with NCI-H522 lung was 80.4%; with 786-0 renal, 110%; in the experiment on COLO 205 colon it was 100%; in the experiment with DU-145 prostate it was 68.7%; in the experiment with K-562 leukemia, 86%; in the experiment with MALME-3M melanoma it was 45.6%. Further, the growth is 75.7% in the experiment with MDA-MB-231 breast; 67.6% in the experiment with SF-268 CNS; 102% in the experiment on SF-295 CNS; 99.7% in the experiment with SF-539 CNS; 72.7% in the experiment on UACC-257 melanoma; 64.4% in the experiment on M14 melanoma.

For `CCCCCCCCN1C(=O)/C(=c2\sc3n(c2=O)C2C(NN=3)N(CC)C(=O)N2CC)c2ccccc21` (stereo not drawn), the growth with NCI-H23 lung was 79.1%; in the experiment on NCI-H226 lung, 91.9%; in the experiment on NCI-H322M lung, 83%; in the experiment on HOP-62 NSCLC, 47.3%; in the experiment with NCI-H460 lung, 88%; in the experiment with NCI-H522 lung, 66.6%. In addition, the growth with A549/ATCC NSCLC is 75.9%; in the experiment with 786-0 renal it was 65.7%; in the experiment with COLO 205 colon, 104%; with DU-145 prostate, 97.8%; in the experiment on K-562 leukemia it was 92.6%; with MALME-3M melanoma, 82.6%. Also, the growth in the experiment with MDA-MB-231 breast was 71.5%; in the experiment with SF-268 CNS, 65.3%; with SF-295 CNS, 73%; in the experiment with SF-539 CNS it was 59.9%; with UACC-257 melanoma it was 96.3%; in the experiment on M14 melanoma, 95.4%.

As to `COc1ccc2c(c1)OC13Oc4cc(OC)ccc4C=C1CCCC3=C2`, the growth is 48.3% in the experiment on NCI-H23 lung; 64.1% in the experiment with NCI-H226 lung; 80.8% in the experiment on NCI-H322M lung; 41.4% in the experiment on HOP-62 NSCLC; 14.3% in the experiment with NCI-H460 lung; 20.4% in the experiment with NCI-H522 lung. In addition, the growth was 75% in the experiment with A549/ATCC NSCLC; 38.7% with 786-0 renal; -9.95% (active) with COLO 205 colon; 33.9% in the experiment on DU-145 prostate; 23.5% in the experiment on K-562 leukemia; 70.3% with MALME-3M melanoma. Further, the growth was 32% with MDA-MB-231 breast; 16% in the experiment with RXF 393 renal; 38.5% in the experiment with SF-268 CNS; 78.6% in the experiment with SF-295 CNS; 84.5% in the experiment on SF-539 CNS; 52.5% in the experiment on UACC-257 melanoma. Also, in the experiment on M14 melanoma, the growth was 31.5%.

For `C=C(C)[C@H]1CC/C(C)=C/CC[C@]2(C)O[C@H]2CC/C(COC(=O)[C@@H](OC(C)=O)[C@H](NC(=O)c2ccccc2)c2ccccc2)=C\[C@@H]1O`, the growth was 98.5% in the experiment with NCI-H23 lung; 95% in the experiment with NCI-H226 lung; 104% with NCI-H322M lung; 97.6% in the experiment with HOP-62 NSCLC; 89% with NCI-H460 lung; 59.5% in the experiment with NCI-H522 lung. Moreover, the growth with A549/ATCC NSCLC is 87.3%; in the experiment with 786-0 renal, 85.1%; with COLO 205 colon, 113%; in the experiment with DU-145 prostate it was 102%; in the experiment with K-562 leukemia, 129%; in the experiment on MALME-3M melanoma, 100%. Besides, the growth was 88.5% in the experiment on MDA-MB-231 breast; 90.2% in the experiment on SF-268 CNS; 88.8% with SF-295 CNS; 87.2% in the experiment on SF-539 CNS; 83.1% in the experiment on UACC-257 melanoma; 90.6% in the experiment on M14 melanoma.
